Changes are numbered by the printed parent chain; changes in the protein carry UniProt numbers. The full ranking holds about 16,000 sequences; the median of “ka relative to ugcaugu” is about 0.0091, and the highest 2% start at about 0.032. The full list was thinned out, with the highest values kept by preference.

First the molecules themselves.
B1: UAACCGC (DNA:RNA)
RNA: GGGAGACCGGAAUUCAGAUUGUCCUAACCGCUUAAAUCCCGUCGUAGCCACCA
DNA 1: CAATCTGAATTCCGGTCTCCC
DNA 2: TGGTGGCTACGACGGGATT
B2: CAACUUU (DNA:RNA)
RNA: B1 RNA with U25C, C29U, G30U, C31U
DNA 1: CAATCTGAATTCCGGTCTCCC
DNA 2: TGGTGGCTACGACGGGATT
B3: UUGCAAU (DNA:RNA)
RNA: B1 RNA with A26U, A27G, C29A, G30A, C31U
DNA 1: CAATCTGAATTCCGGTCTCCC
DNA 2: TGGTGGCTACGACGGGATT
B4: CACCGUG (DNA:RNA)
RNA: B1 RNA with U25C, A27C, C29G, G30U, C31G
DNA 1: CAATCTGAATTCCGGTCTCCC
DNA 2: TGGTGGCTACGACGGGATT
B5: AGUCCAG (DNA:RNA)
RNA: B1 RNA with U25A, A26G, A27U, G30A, C31G
DNA 1: CAATCTGAATTCCGGTCTCCC
DNA 2: TGGTGGCTACGACGGGATT
B6: AGGCAGA (DNA:RNA)
RNA: B1 RNA with U25A, A26G, A27G, C29A, C31A
DNA 1: CAATCTGAATTCCGGTCTCCC
DNA 2: TGGTGGCTACGACGGGATT
B7: AGAGAAG (DNA:RNA)
RNA: B1 RNA with U25A, A26G, C28G, C29A, G30A, C31G
DNA 1: CAATCTGAATTCCGGTCTCCC
DNA 2: TGGTGGCTACGACGGGATT
B8: GGGUUUU (DNA:RNA)
RNA: GGGAGACCGGAAUUCAGAUUGUCCGGGUUUUUUAAAUCCCGUCGUAGCCACCA
DNA 1: CAATCTGAATTCCGGTCTCCC
DNA 2: TGGTGGCTACGACGGGATT
B9: ACCGGGU (DNA:RNA)
RNA: B8 RNA with G25A, G26C, G27C, U28G, U29G, U30G
DNA 1: CAATCTGAATTCCGGTCTCCC
DNA 2: TGGTGGCTACGACGGGATT
B10: GGGAGUU (DNA:RNA)
RNA: B8 RNA with U28A, U29G
DNA 1: CAATCTGAATTCCGGTCTCCC
DNA 2: TGGTGGCTACGACGGGATT
B11: GUCGGGU (DNA:RNA)
RNA: B8 RNA with G26U, G27C, U28G, U29G, U30G
DNA 1: CAATCTGAATTCCGGTCTCCC
DNA 2: TGGTGGCTACGACGGGATT
B12: GGGUUUG (DNA:RNA)
RNA: B8 RNA with U31G
DNA 1: CAATCTGAATTCCGGTCTCCC
DNA 2: TGGTGGCTACGACGGGATT
B13: GGAGUUU (DNA:RNA)
RNA: B8 RNA with G27A, U28G
DNA 1: CAATCTGAATTCCGGTCTCCC
DNA 2: TGGTGGCTACGACGGGATT
B14: CGGGUUU (DNA:RNA)
RNA: B8 RNA with G25C, U28G
DNA 1: CAATCTGAATTCCGGTCTCCC
DNA 2: TGGTGGCTACGACGGGATT
B15: GGGGAGU (DNA:RNA)
RNA: B8 RNA with U28G, U29A, U30G
DNA 1: CAATCTGAATTCCGGTCTCCC
DNA 2: TGGTGGCTACGACGGGATT
B16: GUUUGGG (DNA:RNA)
RNA: B8 RNA with G26U, G27U, U29G, U30G, U31G
DNA 1: CAATCTGAATTCCGGTCTCCC
DNA 2: TGGTGGCTACGACGGGATT
B17: CCGGGUU (DNA:RNA)
RNA: B8 RNA with G25C, G26C, U28G, U29G
DNA 1: CAATCTGAATTCCGGTCTCCC
DNA 2: TGGTGGCTACGACGGGATT
B18: GGGUUGU (DNA:RNA)
RNA: B8 RNA with U30G
DNA 1: CAATCTGAATTCCGGTCTCCC
DNA 2: TGGTGGCTACGACGGGATT
B19: GUCCGGG (DNA:RNA)
RNA: B1 RNA with U25G, A26U, A27C, C29G, C31G
DNA 1: CAATCTGAATTCCGGTCTCCC
DNA 2: TGGTGGCTACGACGGGATT
B20: UAAUAUG (DNA:RNA)
RNA: B1 RNA with C28U, C29A, G30U, C31G
DNA 1: CAATCTGAATTCCGGTCTCCC
DNA 2: TGGTGGCTACGACGGGATT

This assay deals with T1, RBFOX1 RRM (Homo sapiens, UniProt Q9NWB1 109-208).
T1 sequence: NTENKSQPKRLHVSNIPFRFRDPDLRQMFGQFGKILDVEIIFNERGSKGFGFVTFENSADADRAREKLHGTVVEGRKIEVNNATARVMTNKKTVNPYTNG
Nature of the assay: EMSA; HiTS-Eq, 1 nM pool, 10 min; buffer printed only for the single-RNA assays: 10 mM Tris pH 7.5, 150 mM NaCl, 3.4 mM EDTA, 0.001% NP-40, 30 C. The settings on record: tags: His6 N-terminal (pET28a); label: 5' 32P. A digest of the protocol: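 These values rest on relative association constants, computed from read-count changes of each RNA species versus the control reaction and normalised to the cognate motif. Reads came from free RNA recovered by 8% native PAGE after purified RbFox RRM (wild type or mutant) at increasing concentrations was equilibrated for 10 min in 50 µL with 1 nM of a 5′-radiolabelled pool with 7 randomized nucleotides and DNA-annealed flanks.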
In general terms: Mobility shift assays separate free from complexed probe on a gel.
In the case of B1, the binding signal is 0.0039 KA relative to UGCAUGU.
Next, B2: 0.000994 KA relative to UGCAUGU; B3: 0.0162 KA relative to UGCAUGU.
Next, B4: 0.0057 KA relative to UGCAUGU; B5: 0.00711 KA relative to UGCAUGU.
To B6 belongs 0.00971 KA relative to UGCAUGU.
For B7, the binding signal was 0.00984 KA relative to UGCAUGU.
Next, B8: 0.0323 KA relative to UGCAUGU; B9: 0.013 KA relative to UGCAUGU; B10: 0.0324 KA relative to UGCAUGU.
Next, B11: 0.0137 KA relative to UGCAUGU; B12: 0.0349 KA relative to UGCAUGU.
For B13, the binding signal was 0.0247 KA relative to UGCAUGU.
To B14 belongs 0.0393 KA relative to UGCAUGU.
B15: the binding signal was 0.0316 KA relative to UGCAUGU.
Next, B16: 0.0128 KA relative to UGCAUGU; B17: 0.0196 KA relative to UGCAUGU; B18: 0.0284 KA relative to UGCAUGU.
On to B19, for which the binding signal is 0.00708 KA relative to UGCAUGU.
Consider B20, for which the binding signal was 0.0114 KA relative to UGCAUGU.

The values are drawn from publication PMC9911399, “Two distinct binding modes provide the RNA-binding protein RbFox with extraordinary sequence specificity”.
